Experiments:
[1] = biological target: Tyrosine-protein kinase Fer (Homo sapiens) (UniProt P16591); settings: at 1 µM
[2] = biological target: Tyrosine-protein kinase Fes/Fps (Homo sapiens) (UniProt P07332); settings: at 0.1 µM
[3] = biological target: Tyrosine-protein kinase Fes/Fps (Homo sapiens) (UniProt P07332); settings: at 1 µM
[4] = biological target: Fibroblast growth factor receptor 1 (Homo sapiens) (UniProt P11362); settings: at 0.1 µM
[5] = biological target: Fibroblast growth factor receptor 1 (Homo sapiens) (UniProt P11362); settings: at 1 µM
[6] = biological target: Fibroblast growth factor receptor 2 (Homo sapiens) (UniProt P21802); settings: at 0.1 µM
[7] = biological target: Fibroblast growth factor receptor 2 (Homo sapiens) (UniProt P21802); settings: at 1 µM
[8] = biological target: Fibroblast growth factor receptor 3 (Homo sapiens) (UniProt P22607); settings: at 0.1 µM
[9] = biological target: Fibroblast growth factor receptor 3 (Homo sapiens) (UniProt P22607); settings: at 1 µM
[10] = biological target: Fibroblast growth factor receptor 4 (Homo sapiens) (UniProt P22455); settings: at 0.1 µM
[11] = biological target: Fibroblast growth factor receptor 4 (Homo sapiens) (UniProt P22455); settings: at 1 µM
[12] = biological target: Tyrosine-protein kinase Fgr (Homo sapiens) (UniProt P09769); settings: at 0.1 µM
[13] = biological target: Tyrosine-protein kinase Fgr (Homo sapiens) (UniProt P09769); settings: at 1 µM
[14] = biological target: Vascular endothelial growth factor receptor 1 (Homo sapiens) (UniProt P17948); settings: at 0.1 µM
[15] = biological target: Vascular endothelial growth factor receptor 1 (Homo sapiens) (UniProt P17948); settings: at 1 µM
[16] = biological target: Receptor-type tyrosine-protein kinase FLT3 (Homo sapiens) (UniProt P36888); settings: at 0.1 µM
[17] = biological target: Receptor-type tyrosine-protein kinase FLT3 (Homo sapiens) (UniProt P36888); settings: at 1 µM
[18] = system: T1, Receptor-type tyrosine-protein kinase FLT3 (Homo sapiens), P36888 [D835Y]; settings: at 0.1 µM
T1 sequence (whole entry): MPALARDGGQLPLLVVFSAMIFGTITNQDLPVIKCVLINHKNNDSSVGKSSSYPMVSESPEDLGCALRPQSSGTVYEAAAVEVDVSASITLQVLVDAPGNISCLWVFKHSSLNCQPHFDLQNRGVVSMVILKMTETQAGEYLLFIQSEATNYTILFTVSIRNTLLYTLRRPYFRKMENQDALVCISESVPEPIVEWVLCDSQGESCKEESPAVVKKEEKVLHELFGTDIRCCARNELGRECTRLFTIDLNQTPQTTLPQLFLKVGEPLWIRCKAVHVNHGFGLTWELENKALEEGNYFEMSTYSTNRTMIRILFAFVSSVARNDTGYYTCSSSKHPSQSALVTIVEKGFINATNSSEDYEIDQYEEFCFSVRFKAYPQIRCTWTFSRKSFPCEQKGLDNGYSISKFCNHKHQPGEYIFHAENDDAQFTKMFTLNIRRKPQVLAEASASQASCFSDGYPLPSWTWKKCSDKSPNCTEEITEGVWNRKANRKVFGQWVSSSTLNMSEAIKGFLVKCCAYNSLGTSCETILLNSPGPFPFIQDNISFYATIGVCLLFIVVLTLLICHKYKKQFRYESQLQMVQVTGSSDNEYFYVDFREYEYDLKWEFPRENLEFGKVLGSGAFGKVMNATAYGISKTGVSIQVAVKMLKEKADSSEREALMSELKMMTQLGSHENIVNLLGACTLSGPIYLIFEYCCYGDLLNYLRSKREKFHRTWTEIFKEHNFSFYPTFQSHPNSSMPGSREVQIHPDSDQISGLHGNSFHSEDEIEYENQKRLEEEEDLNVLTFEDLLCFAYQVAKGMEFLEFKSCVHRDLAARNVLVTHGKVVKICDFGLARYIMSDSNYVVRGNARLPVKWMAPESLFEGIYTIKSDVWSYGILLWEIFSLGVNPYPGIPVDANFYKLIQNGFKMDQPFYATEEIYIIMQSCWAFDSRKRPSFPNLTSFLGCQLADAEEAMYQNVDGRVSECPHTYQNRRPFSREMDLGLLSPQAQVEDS

[19] = biological target: Non-receptor tyrosine-protein kinase TYK2 (Homo sapiens) (UniProt P29597); settings: at 1 µM;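 note: values are mean percent inhibition of TYK2 kinase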
[20] = biological target: T2, Tyrosine-protein kinase receptor TYRO3 (Homo sapiens) (UniProt Q06418); settings: at 0.1 µM;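 note: reported percentages are averaged inhibition values of TYRO3 kinase activity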
T2 sequence (whole entry): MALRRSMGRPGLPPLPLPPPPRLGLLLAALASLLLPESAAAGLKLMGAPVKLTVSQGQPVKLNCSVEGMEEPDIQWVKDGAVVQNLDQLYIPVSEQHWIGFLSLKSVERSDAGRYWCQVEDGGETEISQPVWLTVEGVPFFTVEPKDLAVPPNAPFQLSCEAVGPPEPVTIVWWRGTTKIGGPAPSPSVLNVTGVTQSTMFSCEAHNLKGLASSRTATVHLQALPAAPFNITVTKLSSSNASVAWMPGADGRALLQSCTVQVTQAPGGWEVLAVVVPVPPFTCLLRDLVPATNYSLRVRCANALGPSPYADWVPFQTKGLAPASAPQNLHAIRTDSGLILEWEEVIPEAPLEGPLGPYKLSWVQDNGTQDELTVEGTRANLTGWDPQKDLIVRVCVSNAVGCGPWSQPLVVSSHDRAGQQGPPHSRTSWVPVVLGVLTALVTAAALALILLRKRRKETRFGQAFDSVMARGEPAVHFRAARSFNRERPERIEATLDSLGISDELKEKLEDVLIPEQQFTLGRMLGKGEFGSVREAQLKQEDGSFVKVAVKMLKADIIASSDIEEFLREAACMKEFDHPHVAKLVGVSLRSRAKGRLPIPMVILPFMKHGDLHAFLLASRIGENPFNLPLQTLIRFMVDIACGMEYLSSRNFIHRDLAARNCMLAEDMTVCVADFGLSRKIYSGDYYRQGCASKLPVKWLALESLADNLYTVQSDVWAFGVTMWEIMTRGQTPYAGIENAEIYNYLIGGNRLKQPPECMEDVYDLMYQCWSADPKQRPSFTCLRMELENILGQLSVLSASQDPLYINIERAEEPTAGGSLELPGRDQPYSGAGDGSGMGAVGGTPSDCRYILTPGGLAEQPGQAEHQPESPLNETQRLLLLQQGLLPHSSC

Chain of Fibroblast growth factor receptor 1 (Homo sapiens) (P11362 22-822 limits assumed): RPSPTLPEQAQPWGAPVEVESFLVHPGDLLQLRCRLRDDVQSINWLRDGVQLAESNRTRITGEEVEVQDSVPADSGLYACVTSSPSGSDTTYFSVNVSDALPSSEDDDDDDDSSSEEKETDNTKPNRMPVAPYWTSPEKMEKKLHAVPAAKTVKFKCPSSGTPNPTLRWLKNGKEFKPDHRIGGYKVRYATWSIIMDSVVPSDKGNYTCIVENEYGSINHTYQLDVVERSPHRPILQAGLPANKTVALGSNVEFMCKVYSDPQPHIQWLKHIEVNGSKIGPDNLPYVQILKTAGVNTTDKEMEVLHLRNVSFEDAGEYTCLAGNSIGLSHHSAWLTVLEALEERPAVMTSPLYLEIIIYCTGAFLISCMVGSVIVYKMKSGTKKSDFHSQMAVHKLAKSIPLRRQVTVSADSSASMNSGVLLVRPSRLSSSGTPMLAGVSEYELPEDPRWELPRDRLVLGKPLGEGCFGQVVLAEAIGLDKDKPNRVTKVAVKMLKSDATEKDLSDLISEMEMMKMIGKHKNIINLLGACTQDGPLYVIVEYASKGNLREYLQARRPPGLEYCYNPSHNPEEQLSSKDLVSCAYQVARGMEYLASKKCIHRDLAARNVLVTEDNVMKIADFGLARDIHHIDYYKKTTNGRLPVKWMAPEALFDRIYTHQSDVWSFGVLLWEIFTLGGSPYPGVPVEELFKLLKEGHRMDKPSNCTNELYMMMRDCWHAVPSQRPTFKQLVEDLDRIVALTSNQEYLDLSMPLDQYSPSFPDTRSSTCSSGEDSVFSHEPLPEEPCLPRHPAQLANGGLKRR
Chain of Tyrosine-protein kinase Fer (Homo sapiens) (P16591 whole entry, looked up): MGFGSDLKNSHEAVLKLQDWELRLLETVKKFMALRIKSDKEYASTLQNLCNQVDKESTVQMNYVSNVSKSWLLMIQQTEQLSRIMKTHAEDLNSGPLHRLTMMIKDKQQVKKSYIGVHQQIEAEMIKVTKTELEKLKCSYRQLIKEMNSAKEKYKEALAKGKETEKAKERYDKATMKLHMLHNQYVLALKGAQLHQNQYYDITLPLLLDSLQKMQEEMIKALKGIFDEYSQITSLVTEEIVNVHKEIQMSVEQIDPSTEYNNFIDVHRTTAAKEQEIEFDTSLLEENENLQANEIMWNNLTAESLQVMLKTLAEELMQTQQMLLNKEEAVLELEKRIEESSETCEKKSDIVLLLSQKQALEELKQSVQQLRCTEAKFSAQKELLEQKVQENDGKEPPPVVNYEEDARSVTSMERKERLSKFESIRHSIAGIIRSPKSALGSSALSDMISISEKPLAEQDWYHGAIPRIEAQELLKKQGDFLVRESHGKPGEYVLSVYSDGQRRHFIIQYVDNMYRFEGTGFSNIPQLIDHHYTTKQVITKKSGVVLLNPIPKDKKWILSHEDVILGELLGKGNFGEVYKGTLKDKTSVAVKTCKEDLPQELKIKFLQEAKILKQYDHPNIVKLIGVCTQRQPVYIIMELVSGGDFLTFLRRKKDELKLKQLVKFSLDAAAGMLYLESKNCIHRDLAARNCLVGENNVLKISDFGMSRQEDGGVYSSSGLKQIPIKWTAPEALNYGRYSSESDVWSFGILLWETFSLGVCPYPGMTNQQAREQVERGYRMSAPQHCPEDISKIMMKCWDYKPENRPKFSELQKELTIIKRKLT
Chain of Fibroblast growth factor receptor 2 (Homo sapiens) (P21802 22-821 limits assumed): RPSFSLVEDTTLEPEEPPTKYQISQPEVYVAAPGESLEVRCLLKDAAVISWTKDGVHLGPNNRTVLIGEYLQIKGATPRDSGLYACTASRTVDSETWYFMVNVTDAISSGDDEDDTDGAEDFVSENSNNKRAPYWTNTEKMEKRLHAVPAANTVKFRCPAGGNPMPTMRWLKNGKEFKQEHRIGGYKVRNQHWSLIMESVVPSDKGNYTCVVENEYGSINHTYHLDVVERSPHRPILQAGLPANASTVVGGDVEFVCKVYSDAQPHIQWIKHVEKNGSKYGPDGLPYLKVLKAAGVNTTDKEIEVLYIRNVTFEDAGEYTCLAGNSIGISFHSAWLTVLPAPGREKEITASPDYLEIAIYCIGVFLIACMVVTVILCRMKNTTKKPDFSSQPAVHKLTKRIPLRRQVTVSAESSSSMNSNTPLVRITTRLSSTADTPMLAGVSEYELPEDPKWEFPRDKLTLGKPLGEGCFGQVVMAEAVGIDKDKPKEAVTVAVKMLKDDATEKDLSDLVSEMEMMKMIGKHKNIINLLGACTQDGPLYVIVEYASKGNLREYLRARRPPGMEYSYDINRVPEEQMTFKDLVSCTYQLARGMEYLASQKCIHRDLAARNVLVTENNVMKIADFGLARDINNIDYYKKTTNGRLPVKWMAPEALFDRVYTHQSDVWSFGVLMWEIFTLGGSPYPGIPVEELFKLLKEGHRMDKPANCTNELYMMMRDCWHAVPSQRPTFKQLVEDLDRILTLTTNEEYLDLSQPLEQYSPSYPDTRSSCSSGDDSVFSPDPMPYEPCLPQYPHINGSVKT
Chain of Tyrosine-protein kinase Fes/Fps (Homo sapiens) (P07332 whole entry): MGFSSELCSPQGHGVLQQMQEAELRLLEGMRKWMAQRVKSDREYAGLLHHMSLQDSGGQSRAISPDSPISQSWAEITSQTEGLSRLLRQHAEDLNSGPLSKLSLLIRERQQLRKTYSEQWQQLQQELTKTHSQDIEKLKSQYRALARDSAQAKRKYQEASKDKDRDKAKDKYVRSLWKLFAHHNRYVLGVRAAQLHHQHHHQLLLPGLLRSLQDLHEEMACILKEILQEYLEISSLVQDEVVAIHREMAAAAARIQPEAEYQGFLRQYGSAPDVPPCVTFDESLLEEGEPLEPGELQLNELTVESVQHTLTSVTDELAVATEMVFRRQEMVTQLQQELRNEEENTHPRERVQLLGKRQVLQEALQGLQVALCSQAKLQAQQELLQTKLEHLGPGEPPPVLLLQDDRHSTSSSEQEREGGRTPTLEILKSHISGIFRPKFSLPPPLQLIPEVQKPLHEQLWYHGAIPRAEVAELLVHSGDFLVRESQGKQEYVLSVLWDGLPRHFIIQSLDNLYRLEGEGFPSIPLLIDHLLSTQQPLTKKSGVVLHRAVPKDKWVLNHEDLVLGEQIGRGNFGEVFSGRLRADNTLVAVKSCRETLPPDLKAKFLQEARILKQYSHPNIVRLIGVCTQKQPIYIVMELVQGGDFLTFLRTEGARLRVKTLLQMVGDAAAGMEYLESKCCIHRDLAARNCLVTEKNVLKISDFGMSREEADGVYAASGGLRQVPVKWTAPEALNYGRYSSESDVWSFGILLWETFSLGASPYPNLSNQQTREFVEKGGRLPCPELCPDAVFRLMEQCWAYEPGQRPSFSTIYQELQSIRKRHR
Chain of Vascular endothelial growth factor receptor 1 (Homo sapiens) (P17948 whole entry): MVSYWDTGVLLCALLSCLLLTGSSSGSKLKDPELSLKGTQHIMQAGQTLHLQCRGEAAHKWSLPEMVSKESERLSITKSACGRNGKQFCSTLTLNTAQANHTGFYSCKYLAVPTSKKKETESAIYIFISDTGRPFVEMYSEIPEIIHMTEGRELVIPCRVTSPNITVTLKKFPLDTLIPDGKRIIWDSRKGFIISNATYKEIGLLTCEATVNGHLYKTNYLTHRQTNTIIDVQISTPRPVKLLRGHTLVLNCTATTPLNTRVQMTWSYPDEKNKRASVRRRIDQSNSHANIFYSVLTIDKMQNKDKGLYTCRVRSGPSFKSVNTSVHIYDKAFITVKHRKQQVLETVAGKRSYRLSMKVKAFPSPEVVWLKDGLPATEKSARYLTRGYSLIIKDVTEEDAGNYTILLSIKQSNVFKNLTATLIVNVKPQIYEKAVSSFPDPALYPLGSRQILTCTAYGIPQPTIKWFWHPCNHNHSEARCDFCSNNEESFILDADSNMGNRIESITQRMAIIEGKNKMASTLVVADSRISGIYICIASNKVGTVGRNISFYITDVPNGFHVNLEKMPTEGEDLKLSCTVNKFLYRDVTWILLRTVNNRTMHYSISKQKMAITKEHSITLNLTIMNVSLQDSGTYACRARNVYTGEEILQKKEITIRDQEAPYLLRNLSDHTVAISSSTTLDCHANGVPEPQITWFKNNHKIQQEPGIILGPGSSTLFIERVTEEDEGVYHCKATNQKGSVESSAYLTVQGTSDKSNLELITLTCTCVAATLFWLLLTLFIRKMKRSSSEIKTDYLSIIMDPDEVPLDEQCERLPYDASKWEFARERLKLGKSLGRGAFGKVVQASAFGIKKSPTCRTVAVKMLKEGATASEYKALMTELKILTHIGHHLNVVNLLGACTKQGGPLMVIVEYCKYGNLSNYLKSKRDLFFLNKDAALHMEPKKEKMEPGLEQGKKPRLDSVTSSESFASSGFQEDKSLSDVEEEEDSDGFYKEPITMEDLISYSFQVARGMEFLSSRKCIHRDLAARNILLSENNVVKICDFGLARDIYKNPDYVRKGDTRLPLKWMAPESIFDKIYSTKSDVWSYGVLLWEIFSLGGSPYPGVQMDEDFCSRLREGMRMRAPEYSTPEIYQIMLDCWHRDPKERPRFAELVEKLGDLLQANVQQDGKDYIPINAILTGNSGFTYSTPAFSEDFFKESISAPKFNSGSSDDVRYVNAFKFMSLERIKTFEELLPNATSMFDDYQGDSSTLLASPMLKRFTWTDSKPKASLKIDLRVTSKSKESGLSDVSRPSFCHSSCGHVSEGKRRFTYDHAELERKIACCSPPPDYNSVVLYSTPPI

| SMILES | inhibition [1] [%] | inhibition [2] [%] | inhibition [3] [%] | inhibition [4] [%] | inhibition [5] [%] | inhibition [6] [%] | inhibition [7] [%] | inhibition [8] [%] | inhibition [9] [%] | inhibition [10] [%] | inhibition [11] [%] | inhibition [12] [%] | inhibition [13] [%] | inhibition [14] [%] | inhibition [15] [%] | inhibition [16] [%] | inhibition [17] [%] | inhibition [18] [%] | inhibition [19] [%] | inhibition [20] [%] |
| --- | --- | --- | --- | --- | --- | --- | --- | --- | --- | --- | --- | --- | --- | --- | --- | --- | --- | --- | --- | --- |
| COc1ccc2cc(-c3c(-c4ccncc4)nc(-c4ccc([S+](C)[O-])cc4)n3C)ccc2c1 (stereo not given) | 3.19 | 2.73 | 3 | 0.66 | 17 | 3.38 | 5.85 | 4.62 | 5.2 | 0.03 | 1.73 | 1.14 | 6.14 | -2.5 | -1.05 | 1.98 | 1.93 | -0.4 | -4.84 | 0.64 |
| COc1ccc(COc2ccc(Cc3cnc(N)nc3N)cc2OC)cc1 | 2.33 | 1.72 | 2.24 | 1.78 | 2.1 | 1.46 | 6.83 | 2.29 | 0.98 | 3.95 | 3.16 | -0.01 | 4.25 | 1.03 | 2.11 | -1.11 | 1.13 | -4.6 | 0.26 | 0.79 |
| O=C1Nc2ccc(C(=O)c3ccco3)cc2C1=Cc1cc(Cl)c(O)c(Cl)c1 | 11.5 | 1.95 | 2.89 | 3.35 | 8.23 | 6.09 | 25.8 | 9.26 | 19.1 | 2.69 | 7.04 | 2.46 | 11.6 | 1.07 | 4.42 | 1.69 | 12.7 | 4.82 | 26.4 | 1.96 |
| CS(=O)(=O)CCNCc1nc(-c2ccc3ncnc(Nc4ccc(F)c(Cl)c4)c3c2)cs1 | 4.88 | 0.25 | -0.06 | -5.98 | 1.65 | 1.9 | 5.07 | 2.17 | 4.26 | 2.32 | -0.36 | 5.78 | 10.6 | 1.98 | -0.42 | -0.6 | 0.63 | 2.29 | -3.18 | 0.5 |
| CC(=O)Nc1cccc(C#Cc2cncnc2Nc2ccc(OCc3cccc(F)c3)c(Cl)c2)n1 | 4.77 | -0.62 | -1.06 | -3.81 | -5.8 | -4.24 | 0.03 | -1.4 | -2.39 | 0.06 | 0.7 | 4.5 | 3.79 | -1.03 | -0.69 | -2.34 | -0.61 | 1.25 | 2.39 | 0.18 |
| CCn1c(-c2nonc2N)nc2cnc(Oc3cccc(NC(=O)c4ccc(OCCN5CCOCC5)cc4)c3)cc21 | 2.2 | 2.8 | 2.83 | 1.76 | 5.99 | 4.83 | 3.45 | 3.36 | 1.9 | -4.45 | 2.48 | 4.08 | 5.54 | 0.64 | 2.14 | 0.9 | 3.19 | -3.34 | -1.28 | 3.27 |
| Nc1nc(-c2ccccn2)c(-c2ccc3ncccc3n2)s1 | 6.59 | 2.12 | 3.07 | 7 | 5.84 | 3.92 | 7.02 | 5.15 | 4.97 | -1.61 | 0.28 | 1.09 | 2.08 | 0.57 | 5.82 | 8.03 | 2.99 | -0.61 | -1.33 | 1.89 |
| Cc1ccc(C(=O)NC2CCCCC2)cc1-c1ccc(C(=O)NCC2CC2)cc1 | 4.17 | 3.08 | 2.29 | 3.66 | 5.66 | 2.75 | 6.2 | 4.11 | 4.7 | -0.52 | 2.89 | 2.07 | 5.25 | 2.97 | 2.09 | 0.22 | -0.64 | -1.58 | -2.34 | 1.42 |
| Nc1nc(-c2ccc3c(c2)C(=Cc2cc(Br)c(O)c(Br)c2)C(=O)N3)cs1 | 3.05 | -2.93 | -3.65 | -5.75 | -1.36 | -1.12 | 1.88 | -0.11 | 1.45 | -4.66 | 3.96 | -0.02 | 5.44 | -0.63 | 0.2 | -3.03 | 0.66 | -2.57 | 2.43 | -0.46 |
| CCCN1CCC(Oc2cc(Nc3nc(Nc4cccc(F)c4C(N)=O)c4cc[nH]c4n3)c(OC)cc2Cl)CC1 | 16 | 0.64 | 8.02 | 0.06 | 3.54 | -2.81 | 3.3 | 0.52 | 0.96 | 0.71 | 1.48 | 0.61 | 4.19 | -0.02 | 2.7 | 0.23 | 2.55 | -3.12 | 0.45 | -0.27 |
| CCn1c(-c2nonc2N)nc2ccncc21 | 0.13 | 0.83 | 1.98 | 0.47 | -1.46 | -0.14 | 4.73 | 0.49 | 0.64 | -8.14 | -0.3 | 0.66 | 1.16 | 0.15 | -0.38 | 3.16 | 1.23 | -3.67 | -0.83 | -0.29 |
| CCn1c(-c2nonc2N)nc2cncc(C(=O)N3CCNCC3)c21 | 0.82 | 5.22 | 4.85 | 7.76 | 5.74 | 11.8 | 7.87 | 12.3 | 7.38 | 4.67 | 2.67 | 1.29 | 2.57 | 0.7 | 2.54 | 5.99 | 4.6 | -1.23 | -2.3 | 1.84 |
| CS(=O)(=O)Nc1ccc(N/C=C2\C(=O)Nc3ccccc32)cc1 | 5.06 | -2.08 | -1.95 | -1.9 | 5.82 | 1.04 | 27.1 | 1.57 | 25.5 | 2.33 | 5.07 | 1.13 | 15 | 4.31 | 20.8 | 18.4 | 74.1 | 18.7 | 9.24 | -2.18 |
| CCn1c(-c2nonc2N)nc2c(C#CC(C)(C)O)nc(OC[C@@H](N)c3ccccc3)cc21 | 4.88 | -0.53 | 5.13 | -3.47 | 5.43 | -3.01 | 0.85 | -1.33 | -0.5 | 2.3 | 0.19 | 5 | 10.2 | 5.16 | 33.9 | -0.98 | -0.75 | -1.79 | 0.35 | -0.52 |
| Cc1cc(O)cc(C)c1/C=C/c1cncc(-c2nn[nH]n2)c1 | 11.9 | 2.28 | 3.8 | 2.34 | 3.83 | 1.54 | 13.3 | 3.74 | 2.92 | -9.13 | 0.95 | 9.4 | 51.5 | 3.27 | 5.69 | 2.5 | 4.37 | -2.23 | -2.7 | 3.72 |
| CC1=C(C(=O)Nc2ccc3[nH]ncc3c2)C(c2ccc3ccccc3c2)CC(=O)N1 (stereo not given) | 7.14 | 1.76 | 2.99 | 1.46 | 13.2 | 5.6 | 31.6 | 9.54 | 22.8 | 0.62 | 10.6 | 3.21 | 15.1 | 2.44 | 4.08 | 0.05 | 3.17 | 0.1 | 4.98 | 3.61 |

— ChEMBL document CHEMBL1961873, “Compounds: GSK PKIS; Assays: Nanosyn kinase panel” (2012)
